PKA-R1A act: activators of PKA-R1A holoenzyme, primary screen, biochemical, fluorescence polarization, Cy5-IP20, bovine R1A, mouse PKAc. PKA-R1A dissociation; scaled: DMSO 0%, 113 µM cGMP 100%. activation, % at 11.4 µM. hit rate 0.083% among 340,000. AID 504707, 2011;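 active = percent activation above the mean of all tested compounds plus 3 SD, cut at about 19% in these data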;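 note: higher means more PKAc released from R1A so a rise in polarization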
PolyA inhibitor: polyadenylation inhibitors in yeast reporter cells, primary screen, luminescence, S. cerevisiae; S. cerevisiae SKY197-pL101 polyadenylation reporter, beta-gal luminescence; efflux-impaired pdr1/pdr3 knockout yeast; score 100 = 6 SD above DMSO; activity score, % at 12 µM; hit rate 0.02% among 300,000;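 active = lowest replicate activity score at least 50, where 100 means six control SD above control mean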;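 note: yeast exposed to compound for 9 h at 30 °C; higher score means more reporter readthrough which indicates perturbed polyadenylation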
Neddylation inh: inhibitors of cullin neddylation, primary screen, biochemical, TR-FRET, uHTS, NAE and Ubc12. NEDD8-conjugating enzyme Ubc12 (Homo sapiens) + NEDD8-activating enzyme E1 regulatory …. AID 651699, 2012. calls only at 25 µM. hit rate 0.58% among 360,000; in the data active = inhibition above about 36%
PKA-R2B activ: activators of PKA-R2B holoenzyme, primary screen, biochemical, fluorescence polarization, Cy5-IP20, human; cAMP-dependent protein kinase catalytic subunit beta (Homo sapiens) + cAMP-dependent …; PKA-R2B holoenzyme dissociation; R2B truncated from residue 108, S112A mutant; 0% DMSO only, 100% 113 µM cGMP; activation, % at 11.4 µM; hit rate 0.079% among 340,000;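 active = activation above a cutoff set at the mean over all compounds plus 3 SD, cut at about 18% in these data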;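 note: higher means more holoenzyme dissociation and a rise in polarization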
Target sequence (P31323 whole entry, looked up, other chains not shown, the tested form may be a part): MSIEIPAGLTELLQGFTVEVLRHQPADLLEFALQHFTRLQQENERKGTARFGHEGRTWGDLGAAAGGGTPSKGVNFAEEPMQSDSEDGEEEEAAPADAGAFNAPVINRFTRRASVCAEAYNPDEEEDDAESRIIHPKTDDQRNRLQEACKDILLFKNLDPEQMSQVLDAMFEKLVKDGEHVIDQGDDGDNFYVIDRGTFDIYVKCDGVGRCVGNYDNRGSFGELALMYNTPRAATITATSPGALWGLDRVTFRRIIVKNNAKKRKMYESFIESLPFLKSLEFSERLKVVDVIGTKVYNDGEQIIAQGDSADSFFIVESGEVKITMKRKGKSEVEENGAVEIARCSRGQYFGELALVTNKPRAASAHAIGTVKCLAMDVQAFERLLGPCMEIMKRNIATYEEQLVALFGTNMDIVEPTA
R2B FP artifact: fluorescence polarization artefacts, biochemical, artefact control for PKA-R2B activator project. FP artifact counterscreen. activation, % at 11.4 µM. AID 504796, 2011. hit rate 6% among 270. shares compounds with PKA-R2B activ; in the data active = activation above about 20%;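 note: Cy5 labelled IP20 peptide probe with compound but no PKA protein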
PKA-R2B act conf: activators of PKA-R2B holoenzyme, confirmation, biochemical, fluorescence polarization, human; shares compounds with PKA-R2B activ; PKA-R2B complex, activation; activation, % at 11.4 µM; hit rate 9% among 270; AID 504797, 2011; in the data active = activation above about 19%
Target sequence (P31323 whole entry, looked up): as the sequence (P31323 whole entry, looked up, other chains not shown, the tested form may be a part) above
The depositor's hits bear a star. An excerpt weighted towards active compounds, which were near 0.72% of everything screened.

`Cc1cc(NC(=O)CSc2ccc3nnc(-c4ccccn4)n3n2)no1` gave PKA-R1A act -7.6, PolyA inhibitor -3.4, Neddylation inh active and PKA-R2B activ 2.6.
Screening COc1ccc(OC)c(-c2cc(-c3cccnc3)nc(N)c2C#N)c1 returned PKA-R1A act 0.2, PolyA inhibitor -15.3, Neddylation inh inactive, PKA-R2B activ 19.1*, R2B FP artifact -0.3 and PKA-R2B act conf 0.8.
Screening CN(C)c1ccc(/C=N/NC(=O)CNC(=O)c2ccc3c(c2)OCCO3)cc1 returned PKA-R1A act -1.3, PolyA inhibitor 6.5, Neddylation inh active and PKA-R2B activ -12.9.
COc1ccc(/C=N/NC2=NS(=O)(=O)c3ccccc32)cc1 was read as PKA-R1A act 4.5, PolyA inhibitor -6.9, Neddylation inh inactive, PKA-R2B activ 22.6*, R2B FP artifact 1.8 and PKA-R2B act conf 3.0.
Screening CCOC(=O)C1=C(COCCN)NC(C)=C(C(=O)OC)C1c1ccccc1Cl (stereo not given) returned PKA-R1A act 4.5, PolyA inhibitor 35.6 and PKA-R2B activ 3.0.
`CCN(CC)c1ccc(S(=O)(=O)N2CCOCC2)cc1NC(=O)COC(=O)/C=C/c1ccccc1` gave PKA-R1A act 6.8, Neddylation inh inactive and PKA-R2B activ -2.0.
Screening CCN(CC(=O)Nc1c(F)cccc1F)C(=O)c1cc(S(=O)(=O)N2CCOCC2)ccc1N1CCCC1 returned PKA-R1A act -1.0, PolyA inhibitor -16.0, Neddylation inh inactive and PKA-R2B activ -3.1.
CC(C)CCNC(=O)c1cn(CC(C)C)c(=O)c2c1c1ccccc1n2C was read as PKA-R1A act -9.9, PolyA inhibitor -13.1, Neddylation inh inactive and PKA-R2B activ 1.8.
CCOCCCN(C(=O)CNC(=O)c1ccco1)C(C(=O)NC1CCCC1)c1cccc(OC)c1 (stereo not given) was read as PKA-R1A act 3.4, PolyA inhibitor -0.3, Neddylation inh inactive and PKA-R2B activ 1.6.
`O=S(=O)(NC1CCCC1)c1ccc(S(=O)(=O)N(Cc2cccs2)CC2CCCO2)cc1` (stereo not given) gave PKA-R1A act 4.7, PolyA inhibitor -15.4, Neddylation inh inactive, PKA-R2B activ 19.5*, R2B FP artifact 0.2 and PKA-R2B act conf 0.6.
For C=C1CSc2nc(=O)c3c4c(sc3n21)CCCC4 the results were PKA-R1A act -12.2, PolyA inhibitor 10.4, Neddylation inh inactive and PKA-R2B activ -4.0.
Screening O=C(COc1cccc(-n2cnnn2)c1)Nc1ccc([N+](=O)[O-])cc1 returned PKA-R1A act 3.5, PolyA inhibitor 5.6, Neddylation inh inactive, PKA-R2B activ 20.2*, R2B FP artifact 2.4 and PKA-R2B act conf 3.4.
For Cc1ccccc1C(=O)N1CCN(c2nc(N3CCOCC3)nc(N3CCOCC3)n2)CC1 the results were PKA-R1A act 3.2, PolyA inhibitor 3.5, Neddylation inh inactive and PKA-R2B activ 8.0.
c1ccc(-c2cc3ncccc3cn2)cc1 was read as PKA-R1A act -6.7, Neddylation inh inactive and PKA-R2B activ 6.3.
For Oc1ccccc1/C=N/Nc1ncc(Br)cn1 the results were PKA-R1A act -3.8, PolyA inhibitor -35.6, Neddylation inh inactive, PKA-R2B activ 25.6*, R2B FP artifact 3.3 and PKA-R2B act conf 1.7.
CCc1ccc(-c2cc(C)no2)cc1S(=O)(=O)N1CCN(c2ccccc2)CC1 was read as PKA-R1A act -14.2, PolyA inhibitor -6.1, Neddylation inh inactive and PKA-R2B activ -13.2.
Screening COc1cc(/C=C/CNC[C@H]2O[C@@H](n3cnc4c(=O)[nH]c(N)nc43)[C@H](O)[C@@H]2O)ccc1O returned Neddylation inh inactive.
For c1ccc(N2CCN(c3nc(NCc4ccco4)c4ccccc4n3)CC2)cc1 the results were PKA-R1A act -3.9, PolyA inhibitor 3.4, Neddylation inh inactive and PKA-R2B activ -15.1.
Screening COCCN(C(=O)COC(=O)/C=C/c1ccc(OC)c(OC)c1)c1c(N)n(Cc2ccccc2)c(=O)[nH]c1=O returned PKA-R1A act 0.1, PolyA inhibitor 3.0, Neddylation inh inactive and PKA-R2B activ 0.4.
`COc1cc(C(=O)NC2CCN(CC(=O)NC3CCCCC3C)CC2)cc(OC)c1OC` (stereo not given) gave PKA-R1A act -3.7, PolyA inhibitor 10.0, Neddylation inh inactive, PKA-R2B activ 18.4*, R2B FP artifact 5.1 and PKA-R2B act conf 1.7.
`Cc1cc(C(=O)c2ccccc2)c(NC(=O)CN2CCOCC2)s1` gave PKA-R1A act -15.0, PolyA inhibitor 9.1, Neddylation inh inactive, PKA-R2B activ 18.5*, R2B FP artifact 0.3 and PKA-R2B act conf -0.4.
For COC(=O)c1ccc(N2CCN(S(=O)(=O)c3c(C)cc(C)cc3C)CC2)c([N+](=O)[O-])c1 the results were PKA-R1A act -14.0, PolyA inhibitor 11.2, Neddylation inh inactive, PKA-R2B activ 18.5*, R2B FP artifact -5.1 and PKA-R2B act conf -4.7.
Screening c1nc(NCc2ccc3c(c2)OCO3)c2cc(-c3ccoc3)ccc2n1 returned PKA-R1A act 4.3, Neddylation inh inactive and PKA-R2B activ 0.8.
For CC1(C)C=Cc2cc(-c3coc4cc(O)cc(O)c4c3=O)cc(O)c2O1 the results were PKA-R1A act 0.2, PolyA inhibitor -11.5, Neddylation inh inactive and PKA-R2B activ -4.1.
Screening CCOc1ccc(OCc2cccc(C(=O)O)c2)cc1 returned PKA-R1A act -10.7, PolyA inhibitor -2.5, Neddylation inh inactive, PKA-R2B activ 20.2*, R2B FP artifact 3.1 and PKA-R2B act conf 2.2.
O=C(CSc1nc2ccccc2nc1N1CCCCC1)Nc1ccc(F)cc1 was read as PKA-R1A act -2.4, PolyA inhibitor inconclusive, Neddylation inh inactive and PKA-R2B activ -14.1.
COc1ccc(C(=O)NC2CC3CCCC(C2)N3Cc2ccccc2)cc1 (stereo not given) was read as PKA-R1A act -14.9, PolyA inhibitor 4.5, Neddylation inh inactive and PKA-R2B activ -8.4.
For COc1ccc(CCNC(=O)Cn2c(=O)oc3cc(Cl)ccc32)cc1OC the results were PKA-R1A act 7.3, PolyA inhibitor -3.3, Neddylation inh inactive, PKA-R2B activ 18.5*, R2B FP artifact -0.2 and PKA-R2B act conf -2.3.

Screens from PubChem.
